BoNT F protease: BoNT/F light chain protease inhibitors, primary screen, biochemical, flow cytometry, MLPCN library. Multiplex microsphere protease cleavage assay. inhibition, % at 10 µM. hit rate 0.22% among 360,000; in the data active = inhibition above about 35%, passing the limit was not always enough; note: plate controls were buffer without enzyme for full effect and enzyme alone for no effect
SARS 3CLpro inh: SARS-CoV 3CLpro protease inhibitors, primary screen, biochemical, quenched FRET; AID 1706, 2009; inhibition, % at 6 µM; hit rate 0.14% among 290,000; recombinant SARS-CoV 3CLpro, quenched FRET peptide cleavage; Replicase polyprotein 1ab (Severe acute respiratory syndrome coronavirus), P0C6X7; in the data active = inhibition above about 12%
Bead autofluor: flagged as autofluorescent in microsphere protease counterscreen. compound autofluorescence counterscreen, microsphere flow cytometry; hits give high values. fluorescence intensity (concentration not given with the values). hit rate 3.1% among 360,000. AID 624483; in the data active = fluorescence intensity above about 16000
Anthrax LF prot: Bacillus anthracis LF protease inhibitors, primary screen, biochemical, multiplex microsphere, MLPCN library; Lethal factor (Bacillus anthracis), P15917; multiplex microsphere protease cleavage assay; inhibition, % at 10 µM; hit rate 0.12% among 360,000; note: plate controls were buffer without enzyme for full effect and enzyme alone for no effect
Target sequence (P15917 whole entry, looked up): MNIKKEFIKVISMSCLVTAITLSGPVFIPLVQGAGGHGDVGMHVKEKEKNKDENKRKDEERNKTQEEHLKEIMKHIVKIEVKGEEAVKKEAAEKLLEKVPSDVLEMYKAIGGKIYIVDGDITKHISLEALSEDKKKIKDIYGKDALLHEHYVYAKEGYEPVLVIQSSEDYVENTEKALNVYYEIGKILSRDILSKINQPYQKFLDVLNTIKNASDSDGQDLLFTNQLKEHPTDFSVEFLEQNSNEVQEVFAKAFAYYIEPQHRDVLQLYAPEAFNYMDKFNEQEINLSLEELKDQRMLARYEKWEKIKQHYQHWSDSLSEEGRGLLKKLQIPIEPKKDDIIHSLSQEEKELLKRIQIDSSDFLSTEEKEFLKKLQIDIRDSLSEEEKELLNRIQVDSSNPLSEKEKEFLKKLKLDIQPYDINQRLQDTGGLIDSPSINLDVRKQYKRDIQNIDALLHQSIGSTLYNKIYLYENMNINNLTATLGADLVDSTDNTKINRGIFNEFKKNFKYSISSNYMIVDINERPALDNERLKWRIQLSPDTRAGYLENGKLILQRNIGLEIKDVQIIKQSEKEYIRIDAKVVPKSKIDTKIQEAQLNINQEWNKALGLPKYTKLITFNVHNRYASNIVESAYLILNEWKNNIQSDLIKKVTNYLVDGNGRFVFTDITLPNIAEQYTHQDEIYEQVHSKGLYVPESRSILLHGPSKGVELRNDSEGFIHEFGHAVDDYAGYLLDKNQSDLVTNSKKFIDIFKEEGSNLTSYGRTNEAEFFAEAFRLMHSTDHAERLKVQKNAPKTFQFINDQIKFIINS
BoNT-A LC inh2: BoNT/A light chain protease inhibitors, primary screen, biochemical, flow cytometry, MLPCN library. hit rate 0.17% among 360,000. AID 588499, 2011. multiplex microsphere protease substrate cleavage. inhibition, % at 10 µM. Botulinum neurotoxin type A light chain protease (Clostridium botulinum A str. ATCC 3502); note: plate controls were buffer without enzyme for full effect and enzyme alone for no effect
CCHF vOTU inh-1: CCHFV vOTU protease inhibitors, primary screen, biochemical, Pep-AMC substrate, fluorescence. Crimean-Congo hemorrhagic fever virus L polyprotein viral ovarian tumor (vOTU) protease …. inhibition, % at 11.5 µM. hit rate 0.55% among 370,000. AID 651958, 2012; in the data active = inhibition above about 30%; note: 0% = vehicle wells with enzyme and 100% = no enzyme wells
CCHF vOTU inh-2: CCHFV vOTU protease inhibitors, confirmation, biochemical, Pep-AMC substrate, fluorescence; Recombinant CCHFV vOTU; shares compounds with CCHF vOTU inh-1; hit rate 17% among 1,900; inhibition, % at 11.5 µM; in the data active = inhibition above about 30%
Starred values were filed as active, the others as inactive; ? = inconclusive; . = not tested or not shown. Shown are actives, neighbours in structure and some others; about 3.9% of the full set was active somewhere. Cut-off read from the data, not from the text of the source, unless noted: active = inhibition above about 30%; inconclusive = no clear call, values can overlap the other calls; inactive = below that.

SMILES | BoNT F protease | SARS 3CLpro inh | Bead autofluor | Anthrax LF prot | BoNT-A LC inh2 | CCHF vOTU inh-1 | CCHF vOTU inh-2
O=C(NNC1CC(=O)N(c2ccccc2)C1=O)c1ccco1 (stereo not drawn) | -0.8 | 3.1 | 4389 | 1.7 | -0.2 | 5.2 | .
O=C(Nc1scc(-c2ccc(F)cc2)c1C(=O)O)c1ccco1 | -13.5 | 6.9 | 3434 | -7.5 | -0.6 | 31.3* | -6.4
CCOC(=O)CCCCCC(=O)Nc1ccc2c(c1)C(=O)N([C@H](C)CO)C[C@H](C)[C@@H](CN(C)C(=O)Nc1ccccc1)OCCCC[C@@H](C)O2 | 1.2 | . | 2976 | -6.3 | -0.2 | 38.1* | -11.5
O=C(NC1=C(NC2CCS(=O)(=O)C2)C(=O)c2ccccc2C1=O)c1ccccc1 (stereo not drawn) | -6.2 | 3.1 | 4584 | -7.7 | -0.7 | 71.4* | 69.5*
CCOC(=O)N1CCC(NC(=O)CCc2c(C)nc3nc(C)nn3c2C)CC1 | 5.6 | -1.0 | 8266 | -3.2 | -0.3 | -7.2 | .
Cc1ccc(N(Cc2ccccc2)C(=O)c2ccc(Cl)c(S(=O)(=O)N3CCOCC3)c2)cc1 | 9.5 | . | 5974 | 0.1 | -2.8 | -3.2 | .
COc1ccc(CN([C@H](CO)CC(C)C)S(=O)(=O)N(Cc2ccccc2)[C@H](CO)CC(C)C)cc1 | -9.5 | . | 2881 | -0.5 | 0.4 | 33.7* | 1.7
O=c1[nH]c(CN2CCc3ccccc3C2)nc2ccccc12 | 2.3 | 4.2 | 4535 | -7.2 | -0.2 | 44.2* | 12.2
CN(c1ccccc1)S(=O)(=O)c1cccc(NC(=O)CCNC(=O)c2ccco2)c1 | -0.4 | . | 2870 | -8.0 | -0.2 | 4.8 | .
O=C(NC1CCSC1=O)C1CC(=O)N(c2ccc(F)cc2)C1 (stereo not drawn) | ? | -2.1 | ? | 2.3 | 7.4 | 10.1 | .
Cc1ccc(S(=O)(=O)N2[C@@H](c3ccc(C(C)(C)C)cc3)C(C(=O)O)=CC[C@H]2c2cccs2)cc1 | -9.4 | . | 3065 | -4.3 | -0.1 | 32.2* | 2.5
CCOc1ccc(S(=O)(=O)NCCC(=O)NCCCSc2ccccc2)cc1 | ? | . | ? | ? | ? | -3.8 | .
COc1cccc(OCc2cc(C(=O)N(C)C3CCOCC3)no2)c1 | -2.5 | -8.2 | 5302 | 0.7 | -0.9 | 29.7* | -9.5
CN(C1=C(NC(=O)c2ccc(Cl)cc2)C(=O)c2ccccc2C1=O)c1ccccc1 | -28.0 | 1.9 | 1490 | -4.4 | -0.5 | 44.7* | 14.2
CC1(CC(=O)N/N=C/c2ccc(-c3cccc(C(F)(F)F)c3)o2)OCCO1 | 7.1 | 7.9 | 8533 | 3.4 | 1.0 | 34.6* | -6.9
O=C(CN1C(=O)COc2ccccc21)NC1CCCC1 | -2.3 | 4.2 | 3468 | 15.3 | 2.4 | -6.6 | .
COc1ccc(NC(=O)Nc2ccc(O)c3ccccc23)cc1 | . | . | . | . | . | 82.1* | -17.1
Cc1cccc(NS(=O)(=O)c2ccc3[nH]c(=O)cc(C(=O)OC(C)C(=O)Nc4ccc([N+](=O)[O-])cc4)c3c2)c1 (stereo not drawn) | -4.6 | 3.4 | 4679 | -1.0 | -0.8 | 34.4* | -9.6
Cc1nn(-c2ccccc2)c2c1C1(C(=O)N(C)c3ccccc31)C(C#N)=C(N)O2 (stereo not drawn) | -0.8 | -7.5 | 9741 | -5.9 | 0.5 | -3.2 | .
CCOC(=O)c1nnn(-c2nonc2N)c1CN1CCCC1 | 9.0 | 0.8 | 3989 | 8.7 | -2.7 | -3.4 | .
CCc1nnc(N/N=C/c2c(F)cccc2Cl)n1N | ? | 1.3 | 4082 | -8.4 | 2.0 | 87.5* | -12.2
CCc1ccccc1N=C1S/C(=C/c2ccccc2OCC(=O)N2CCOCC2)C(=O)N1C | -3.7 | 1.2 | 2453 | -1.6 | -0.3 | 19.9 | .
O=C(O)c1ccc(CSc2nnc(-c3ccccc3)n2-c2ccccc2)cc1 | -4.3 | 2.3 | 4182 | -6.7 | -0.2 | -0.2 | .
O=C(Nc1cc2cc([N+](=O)[O-])ccc2oc1=O)c1cccs1 | . | 3.1 | . | . | . | . | .
